From PubChem BioAssay AID1159580 (chemical genetic matrix, 2015)
Values joined by “and” are separate entries in the source; they are usually repeats but may differ in a detail not shown here. Equal values may be shown once. The campaign covered roughly 5,500 compounds. About 2,000 (36%) were called active. Roughly 18% stayed inconclusive and do not appear here. No stated cut-off is given here; in the data, active means normalized growth mostly below about 0.91 (no sharp cut-off); inconclusive means no clear call, values can overlap the other calls; inactive means mostly above about 0.92. The list shows a part of the results.

Experiment: chemical genetic growth profiling, strain panel (AID 1159580);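 further: tested at 20 µM; growth read once vehicle control cultures reached saturation at 30 °C; 1 = growth at the plate median or of vehicle wells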
Conditions: S. cerevisiae deletion strains, growth OD

Measured: normalized growth

C[C@H]1[C@H](C)CC[C@]2(CO)CC[C@]3(C)C(=CCC4[C@@]5(C)CC[C@H](O)C(C)(C)C5CC[C@]43C)[C@H]12 (some centres not stated)
inactive: locus YAL021C, strain ccr4, stronger effect = lower value 1.02 | locus YAL026C, strain drs2, stronger effect = lower value 0.981 | locus YAL030W, strain snc1, stronger effect = lower value 0.997 | locus YBL061C, strain skt5, stronger effect = lower value 0.994 | locus YBR009C, strain hhf1, stronger effect = lower value 1.01 | locus YBR021W, strain FUR4, stronger effect = lower value 1.01 | locus YBR023C, strain chs3, stronger effect = lower value 0.995 | locus YBR171W, strain sec66, stronger effect = lower value 0.989 | locus YBR229C, strain ROT2, stronger effect = lower value 1.02 | locus YBR231C, strain swc5, stronger effect = lower value 0.996 | locus YBR279W, strain paf1, stronger effect = lower value 0.991 | locus YCL011C, strain gbp2, stronger effect = lower value 0.994 | locus YCL016C, strain dcc1, stronger effect = lower value 1.01 | locus YCL029C, strain bik1, stronger effect = lower value 1.06 | locus YCL061C, strain MRC1, stronger effect = lower value 1 | locus YCL069W, strain vba3, stronger effect = lower value 0.998 | locus YCR088W, strain abp1, stronger effect = lower value 0.995 | locus YDL005C, strain med2, stronger effect = lower value 0.986 | locus YDL035C, strain GPR1, stronger effect = lower value 0.994 | locus YDL040C, strain nat1, stronger effect = lower value 0.996 | locus YDL074C, strain BRE1, stronger effect = lower value 1.03 | locus YDL101C, strain DUN1, stronger effect = lower value 1.02 | locus YDL134C, strain PPH21, stronger effect = lower value 0.999 | locus YDL185W, strain tfp1, stronger effect = lower value 1.03 | locus YDL192W, strain arf1, stronger effect = lower value 1.04 | locus YDR001C, strain nth1, stronger effect = lower value 1 | locus YDR069C, strain doa4, stronger effect = lower value 0.988 | locus YDR101C, strain arx1, stronger effect = lower value 1.01 | locus YDR137W, strain rgp1, stronger effect = lower value 0.996 | locus YDR159W, strain sac3, stronger effect = lower value 1.01 | locus YDR162C, strain NBP2, stronger effect = lower value 1.01 | locus YDR195W, strain ref2 0.992 | locus YDR297W, strain sur2, stronger effect = lower value 1.01 | locus YDR318W, strain mcm21, stronger effect = lower value 1.02 | locus YDR334W, strain swr1, stronger effect = lower value 0.992 | locus YDR335W, strain msn5, stronger effect = lower value 0.999 | locus YDR388W, stronger effect = lower value 1.02 | locus YDR392W, strain spt3, stronger effect = lower value 1.03 | locus YDR502C, strain sam2, stronger effect = lower value 0.998 | locus YEL003W, strain gim4, stronger effect = lower value 1 | locus YEL037C, strain rad23, stronger effect = lower value 0.981 | locus YEL061C, strain CIN8 (second series), stronger effect = lower value 0.972 | locus YEL061C, strain CIN8, stronger effect = lower value 1.01 | locus YER015W, strain faa2, stronger effect = lower value 1 | locus YER016W, strain bim1, stronger effect = lower value 0.988 | locus YER110C, stronger effect = lower value 1.03 | locus YER111C, strain swi4, stronger effect = lower value 1.01 | locus YER155C, strain BEM2 (second series), stronger effect = lower value 0.995 | locus YER155C, strain BEM2, stronger effect = lower value 1.02 | locus YER167W, strain BCK2, stronger effect = lower value 0.994 | locus YFR010W, strain ubp6, stronger effect = lower value 0.987 | locus YGL078C, strain dbp3, stronger effect = lower value 1.01 | locus YGL086W, strain mad1, stronger effect = lower value 1.01 | locus YGL167C, strain pmr1, stronger effect = lower value 0.996 | locus YGL173C, strain kem1, stronger effect = lower value 1 | locus YGL227W, strain vid30, stronger effect = lower value 0.999 | locus YGL240W, strain doc1, stronger effect = lower value 0.975 | locus YGL248W, strain PDE1, stronger effect = lower value 1.01 | locus YGL253W, strain hxk2, stronger effect = lower value 0.995 | locus YGR135W, strain pre9, stronger effect = lower value 1.01 | locus YGR252W, strain gcn5, stronger effect = lower value 1.02 | locus YHR013C, strain ard1, stronger effect = lower value 0.982 | locus YHR027C, strain rpn1, stronger effect = lower value 1 | locus YHR030C, strain SLT2, stronger effect = lower value 1.01 and 1.03 | locus YHR079C, strain IRE1 (second series), stronger effect = lower value 1.02 | locus YHR079C, strain IRE1, stronger effect = lower value 1.04 | locus YHR094C, strain hxt1, stronger effect = lower value 1.03 | locus YHR129C, strain ARP1, stronger effect = lower value 1.02 | locus YHR142W, strain chs7, stronger effect = lower value 1.01 | locus YHR200W, strain rpn10, stronger effect = lower value 1.01 | locus YIL066C, strain RNR3, stronger effect = lower value 1.01 | locus YIL073C, strain SPO22, stronger effect = lower value 1.05 | locus YIL125W, strain kgd1, stronger effect = lower value 1.03 | locus YIR030C, strain dcg1, stronger effect = lower value 1.02 | locus YJL092W, strain hpr5, stronger effect = lower value 0.995 | locus YJL095W, strain BCK1 (second series), stronger effect = lower value 1.01 | locus YJL095W, strain BCK1, stronger effect = lower value 1.02 and 0.984 | locus YJL115W, strain asf1, stronger effect = lower value 0.991 | locus YJL129C, strain trk1, stronger effect = lower value 1 | locus YJL134W, strain LCB3, stronger effect = lower value 1.01 | locus YJL154C, strain vps35, stronger effect = lower value 0.986 | locus YJL164C, strain tpk1, stronger effect = lower value 1.01 | locus YJL166W, strain qcr8, stronger effect = lower value 0.994 | locus YJL168C, strain set2, stronger effect = lower value 1.02 | locus YJL187C, strain SWE1 (second series), stronger effect = lower value 1.02 | locus YJR043C, strain POL32, stronger effect = lower value 1 | locus YJR066W, strain TOR1, stronger effect = lower value 0.997
